Screens: PubChem, National Center for Advancing Translational Sciences (NCATS)
Hits are enriched below; roughly 1% of the tested compounds scored in any of these assays.
TexasRed fluor: Total Fluorescence Counterscreen for Inhibitors of the Interaction of Thyroid Hormone Receptor and Steroid Receptor Coregulator 2. TRb/SRC2 Texas Red total fluorescence interference. Potency, µM (top dose mostly 106 µM), inactives show at the highest dose fluorescence change, negative = quenching. hit rate 0.29% among 280,000; active = well fitted curve in either direction with a large enough effect; inconclusive = small, poorly fitted or top-dose-only effect; note: potency is the fitted concentration of half-maximal effect; % is set by controls: 0 for no effect and ±100 for the full control effect
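Flags fluorescent or light-absorbing compounds by total fluorescence, S + 2P, at 555 nm excitation and 632 nm emission. Mixture: 20 nM Texas Red SRC2 peptide, 0.6 uM human TRb LBD, 1 uM T3, 5% DMSO; compound exposure 5 h at ambient temperature.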
Coupling enz: qHTS Assay for Inhibitors of Fructose-1,6-bisphosphate Aldolase from Giardia Lamblia: Coupling assay counterscreen | coupling enzyme system counterscreen, AmpLite Red fluorescence | activity change, negative = inhibition, % at 58.2 µM, hits read low | hit rate 0.67% among 290,000; in the data active = activity change below about -30%; note: % is set by controls: 0 for no effect and ±100 for the full control effect
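Counterscreen lacking aldolase: glyceraldehyde-3-phosphate coupling-enzyme reagent preincubated 10 min at RT with compound (at 57.5 uM final), then substrate/coupling system with AmpLite Red added; fluorescence read at 525/598 nm after 20 min RT.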
TCR act: Activators of T cell receptors: qHTS campaign. primary human leukocytes, anti-CD3, IL-2 HTRF, 48 h. Potency, µM (doses to about 9.22 µM), inactives show at the highest dose activation of IL-2 secretion, usual class: activators. 330,000 tested, under 10 active. AID 504894, 2011; active = well fitted curve in the direction sought with a large enough effect; inconclusive = small, poorly fitted or top-dose-only effect, or another doubt; inactive = no such curve, though single readings can be large; an effect the other way counts as inactive or inconclusive; note: % of control where 0% means no effect
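48 hr co-incubation of compounds, a-CD3 beads and primary human leukocytes; IL-2 quantified homogeneously by HTRF with anti-IL-2 K and d2 conjugates.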
TSHR antag: Antagonists of the Thyroid Stimulating Hormone Receptor: HTS campaign; hit rate 0.2% among 330,000; TSHR-expressing cells, TSH-stimulated cAMP HTRF, 2 h; stronger effect = lower value; Thyrotropin receptor (Homo sapiens), P16473; activity change, negative = inhibition, % at 11.5 µM; AID 504810, 2011;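 active = activity change below a set negative limit, meaning inhibition stronger than a set level, cut at about -70% in these data; inconclusive = activity change between two set negative limits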; note: % is set by controls: 0 for no effect and ±100 for the full control effect
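Inhibition of cAMP made by TSHR-expressing cells under TSH stimulation (4nM final, EC80; 2 h, 37 deg C) is quantified with a one-step lysis HTRF kit, anti-cAMP cryptate versus cAMP-d2.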
NPSR antag: qHTS Assay for Antagonists of the Neuropeptide S Receptor: cAMP Signal Transduction | CHO-NPSR cells, cAMP TR-FRET, antagonist mode | Potency, µM (doses to about 38.3 µM), for the others: at the highest dose activity change, negative = inhibition, hits mostly inhibitors | hit rate 1% among 220,000 | AID 1461, 2008; active = well fitted curve in the direction sought with a large enough effect; inconclusive = small, poorly fitted or top-dose-only effect, or another doubt; inactive = no such curve, though single readings can be large; an effect the other way counts as inactive or inconclusive; note: potency is the fitted concentration of half-maximal effect; % is set by controls: 0 for no effect and ±100 for the full control effect; nearly all actives have a fitted effect of over 50% in size
TRb SRC2 PPI: qHTS for Inhibitors of the Interaction of Thyroid Hormone Receptor and Steroid Receptor Coregulator 2 | Thyroid hormone receptor beta (Homo sapiens), P10828 | TRbeta-SRC2 peptide binding, fluorescence polarization; receptor liganded with 1 µM T3 | Potency, µM (titrated, usually from 106 µM), inactives show at the top dose activity change, negative = inhibition, usual class: inhibitors | hit rate 0.065% among 280,000 | AID 1469, 2008; active = well fitted curve in the direction sought with a large enough effect; inconclusive = small, poorly fitted or top-dose-only effect, or another doubt; inactive = no such curve, though single readings can be large; an effect the other way counts as inactive or inconclusive;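 note: potency is the fitted concentration of half-maximal effect; plate controls were bound peptide for no effect and peptide without receptor for full effect; nearly all actives have a fitted effect of over 50% in size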
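Polarization signal, normalized between peptide-alone and full complex controls, measured compound effects on T3-liganded human TRb LBD (0.6 uM) binding 20 nM Texas Red SRC2 peptide after 5 hr.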
Casp1 catalase: Concentration-Response Counterscreen for Redox Active Inhibitors of Caspase-1: Catalase; shares compounds with Coupling enz; AID 888, 2007; caspase-1 Ac-WEHD-AFC fluorescence rate, catalase buffer; 30 tested, under 10 active; Potency, µM (series often up to 57.5 µM), for inactives: at the highest dose activity change, negative = inhibition, hits mostly inhibitors
Casp1 confirm: Confirmation Concentration-Response Assay for Allosteric/Competitive Inhibitors of Caspase-1 | shares compounds with Coupling enz | hit rate 20% among 60 | purified caspase-1, fluorogenic substrate cleavage | Potency, µM (titrated, usually from 57.5 µM), for the others: at the top dose activity change, negative = inhibition, hits mostly inhibitors
Casp7 confirm: Confirmation Concentration-Response Assay for Allosteric/Competitive Inhibitors of Caspase-7; shares compounds with Coupling enz; recombinant caspase-7, fluorogenic substrate cleavage; Potency, µM (series often up to 57.5 µM), inactives show at the top dose activity change, negative = inhibition, usual class: inhibitors; 60 tested, under 10 active; active = well fitted inhibition curve with a large enough effect in the main read-out, with a control signal flat, not every such curve was filed as active; inconclusive = small, poorly fitted or top-dose-only effect, or a change in a side signal; inactive = no such curve, though single readings can be large or run the other way
Casp7 cysteine: Concentration-Response Counterscreen for Redox Active Inhibitors of Caspase-7: Cysteine | caspase-7 enzyme with cysteine, fluorogenic substrate, redox counterscreen | Potency, µM (doses to about 57.5 µM), for the others: at the highest dose activity change, negative = inhibition, actives largely listed as inhibitors | 60 tested, under 10 active | AID 908, 2007 | shares compounds with Coupling enz
CASP7 redox cat: Concentration-Response Counterscreen for Redox Active Inhibitors of Caspase-7: Catalase | AID 909, 2007 | 30 tested, under 10 active | shares compounds with Coupling enz | Potency, µM (doses to about 57.5 µM), for the others: top-dose activity, negative = inhibition, most hits filed as inhibitors | Caspase-7 Ac-DEVD-AFC fluorescence rate, catalase buffer
CASP1 redox cys: Concentration-Response Counterscreen for Redox Active Inhibitors of Caspase-1: Cysteine | shares compounds with Coupling enz | recombinant caspase-1, fluorogenic substrate, cysteine buffer | Potency, µM (series often up to 57.5 µM), without a hit: at the highest dose activity change, negative = inhibition, usual class: inhibitors | AID 929, 2007 | 60 tested, under 10 active
Numbers without * were called inactive; ? = inconclusive; / = not tested or not shown; [ ] = another dose, or the depositor's remark. Unless noted, calls come from the whole dose curve; as a rule, active = well fitted inhibition curve with a large enough effect in the main read-out, with a control signal flat; inconclusive = small, poorly fitted or top-dose-only effect, or a change in a side signal; inactive = no such curve, though single readings can be large or run the other way.

SMILES | TexasRed fluor | Coupling enz | TCR act | TSHR antag | NPSR antag | TRb SRC2 PPI | Casp1 catalase | Casp1 confirm | Casp7 confirm | Casp7 cysteine | CASP7 redox cat | CASP1 redox cys
CCN1C(=O)CS/C1=N\S(=O)(=O)c1ccc(Cl)cc1 | 0% | 1 | 22% | -9 | 2% | -2% | / | / | / | / | / | /
CC1=C(C(=O)Nc2cc(-c3cccc(F)c3)[nH]n2)C2(CCCCC2)OC1=O | 0% | -2 | 2% | -4 | -13%[46.1 µM] | 6% | -2% | -8% | -35% | -38% | -11% | 3%
CC(=O)Nc1ccc(NC2=CC(=O)c3ccccc3C2=O)cc1 | / | -14 | 5% | 9 | / | / | / | / | / | / | / | /
COc1ccc(S(=O)(=O)N(CC(=O)NC(C)c2ccccc2)c2ccc(C)cc2)cc1OC (configuration not stated) | 5% | / | / | / | / | -7% | / | / | / | / | / | /
COc1ccc(Br)cc1CNc1ccc(O)cc1 | ? | -63* | 0% | 5 | -16%[46.1 µM] | 8.9µM* | 1% | -2% | -1% | 3% | -5% | 8%
Clc1ccccc1CNc1ncnc2c1c(-c1ccccc1)cn2-c1ccccc1 | 0% | / | / | / | / | 1% | / | / | / | / | / | /
Cc1ccc(N2C(=O)[C@@H]3[C@H](C2=O)C2c4ccccc4C=CN2[C@@H]3C(=O)c2ccco2)cc1 (some centres not stated) | -2% | -41* | -2% | -4 | -10%[46.1 µM] | 3% | / | 25µM* | -94% | -7% | / | ?
O=S(=O)(c1ccc2nc(-c3ccco3)c(-c3ccco3)nc2c1)N1CCOCC1 | 6.3µM*[quencher] | -45* | 2% | 20 | ? | -9% | / | / | / | / | / | /
O=C(Nc1ccc2c(c1)OCO2)C1CCCN(c2nc3ccccc3s2)C1 (configuration not stated) | 2% | -7 | 4% | 14 | 4%[46.1 µM] | 6% | 1% | -9% | -7% | -4% | -6% | 7%
COc1cccc(F)c1C(C[N+](=O)[O-])c1c(N)n(C)c(=O)n(C)c1=O (configuration not stated) | -1% | -1 | 2% | -13 | 6.3µM* | 3% | / | / | / | / | / | /
O=c1cnnc(SCCc2ccccc2)[nH]1 | -9% | 11 | 1% | -5 | -9%[46.1 µM] | 1% | 4% | -6% | -2% | -6% | 2% | 5%
